An excerpt weighted towards active compounds, which were near 5.2% of everything screened.
Tau FP inhib – qHTS for Inhibitors of Tau Fibril Formation, Fluorescence Polarization; Potency, µM (top dose mostly 57.7 µM), without a hit: at the top dose activity, negative = inhibition, usual class: inhibitors; K18 P301L tau heparin fibrillization, Alexa594 FP, 6 h; 280,000 tested, 0.39% active; further: potency means the concentration at half of the fitted maximal effect; nearly all actives have a fitted effect of over 55% in size
Target sequence (P10636 561-689 P618L limits assumed): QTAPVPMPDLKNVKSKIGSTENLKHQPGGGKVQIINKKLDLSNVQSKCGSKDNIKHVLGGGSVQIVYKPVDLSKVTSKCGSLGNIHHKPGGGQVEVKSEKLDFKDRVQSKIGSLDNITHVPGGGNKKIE
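Quantitative HTS format: compounds meet 15 uM recombinant K18 P301L tau and Alexa 594-tau tracer in 100 mM sodium acetate pH 7; 20 uM heparin triggers fibrillization at 37 C over 6 hr; FP gives the signal.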
Tau fluor cs – Counterscreen qHTS for Inhibitors of Tau Fibril Formation, Fluorescence Polarization | tau K18 P301L Alexa594 fluorescence, heparin fibrillization | Potency, µM (doses to about 57.7 µM), inactives show at the highest dose activity change, negative = decrease | 280,000 tested, 0.93% active | AID 1463, 2008; further: potency means the concentration at half of the fitted maximal effect; nearly all actives have a fitted effect of over 55% in size
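Human K18 P301L tau (15 uM unlabeled plus 0.24 uM Alexa 594-labeled, final) in 100 mM sodium acetate pH 7 was mixed with compound and 20 uM heparin and incubated 6 hr at 37 C.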
Sfp PPTase inh – qHTS Assay for Inhibitors of Bacillus subtilis Sfp phosphopantetheinyl transferase (PPTase) | Biochemical Sfp PPTase activity, qHTS | Potency, µM, without a hit: largest response in the series, negative = inhibition, most hits filed as inhibitors | 4'-phosphopantetheinyl transferase ffp (Bacillus subtilis), Q9F4F7 | 310,000 tested, 3.5% active | AID 1490, 2009;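 further: the enzyme is Sfp with the accession as filed and its product quenches rhodamine fluorescence; potency means the concentration at half of the fitted maximal effect; 0% = enzyme reaction without inhibitor and -100% = no enzyme wells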
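Buffer: 50 mM Hepes-Na pH 7.6, 10 mM MgCl2, 0.01% Nonidet P-40, 0.01% BSA. Enzyme 15 nM, pre-exposed to compound 15 min; substrates then added and fluorescence change tracked over 30 min.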
Tau fibril ThT – qHTS for Inhibitors of Tau Fibril Formation, Thioflavin T Binding; recombinant tau K18 P301L (four-repeat tau fragment), heparin-induced fibrillization, ThT fluorescence; AID 1460, 2008; 270,000 tested, 2.1% active; Potency, µM (series often up to 57.4 µM), for inactives: at the top dose activity, negative = inhibition, usual class: inhibitors; Microtubule-associated protein tau (Homo sapiens), P10636; further: potency means the concentration at half of the fitted maximal effect; nearly all actives have a fitted effect of over 55% in size
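In this qHTS, human K18 P301L tau is incubated with compound and heparin for 6 hr at 37 C, and Thioflavin T fluorescence then reports fibril load.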
Coupling enz – qHTS Assay for Inhibitors of Fructose-1,6-bisphosphate Aldolase from Giardia Lamblia: Coupling assay counterscreen | coupling enzyme system counterscreen, AmpLite Red fluorescence | activity change, negative = inhibition, % at 58.2 µM, hits read low | 290,000 tested, 0.67% active; in the data active means activity change below about -30%
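Counterscreen lacking aldolase: glyceraldehyde-3-phosphate coupling-enzyme reagent preincubated 10 min at RT with compound (at 57.5 uM final), then substrate/coupling system with AmpLite Red added; fluorescence read at 525/598 nm after 20 min RT.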
The depositor's hits bear a star; ? = inconclusive; · = no result given; [ ] = dose if it differs, or a comment. Unless noted, the call rests on the fitted dose curve; in most records, active means well fitted curve in the direction sought with a large enough effect; inconclusive means small, poorly fitted or top-dose-only effect, or another doubt; inactive means no such curve, though single readings can be large; an effect the other way counts as inactive or inconclusive. Unless noted, on the % scale 0 is the no-effect control and ±100 the full control effect.

SMILES | Tau FP inhib | Tau fluor cs | Sfp PPTase inh | Tau fibril ThT | Coupling enz
Cn1cccc1C(=O)N1CCC2(CCN(Cc3ccccc3)CC2)CC1 | · | · | 20.5% | · | 1.7
O=S1(=O)C2CC3C=CC2(CN1Cc1ccccc1)O3 (stereo unspecified) | · | · | 2.6% | · | 0.6
CCOc1ccc(C(Nc2cccnc2)c2cc(Cl)c3cccnc3c2O)cc1 (stereo unspecified) | -1.7% | -6.2% | ? | -4.9% | -25.1
CCOC(=O)CCCc1sc(N)nc1-c1[nH]c(=O)[nH]c1C | -8.3% | 4.3% | 22.4µM* | -8.7% | -11.9
COc1cc(CN2CCCC(C(=O)c3ccc4c5c(cccc35)CC4)C2)cc(OC)c1O (stereo unspecified) | ? | ? | -14.2% | 28.2µM* | -38.8*
Cc1cccc(NC(=S)NCCc2ccccc2)n1 | -1.3% | -9.1% | 56.2µM* | -4.2% | -16.3
O=[N+]([O-])c1ccc(COc2ccc(-c3[nH]ncc3-c3ccccc3)c(O)c2)cc1 | ? | ? | 13.9% | -6.0% | 5.1
O=C(NCc1ccco1)c1c[nH]c2ccc(S(=O)(=O)Nc3ccc(F)cc3F)cc2c1=O | ? | ? | · | -7.2% | ·
CC(=O)c1ccc(NS(=O)(=O)c2ccc(N)cc2)cc1 | -3.5% | -3.6% | 12.3% | -2.0% | 4.1
CCCCCc1cc(=O)oc2c(C(CCN3CCCCC3)c3cc(OC)c(OC)c(OC)c3)c(OC)cc(OC)c12 (stereo unspecified) | 2.8% | 11.1% | 79.4µM* | -12.2% | 2.3
Cc1coc2cc3oc(=O)c(CCC(=O)NCc4ccccc4Cl)c(C)c3cc12 | -8.5% | -9.1% | · | -5.1% | ·
N#Cc1c(-n2ncnc2-c2ccccc2C(F)(F)F)sc2c1CCCCC2 | -7.4% | -12.3% | · | ? | ·
CCC(=O)OCCNc1cc(Sc2nc3ccccc3s2)c2nonc2c1[N+](=O)[O-] | -11.6% | ? | 3.98µM* | 7.94µM* | -13.0
O=C(COC(=O)CCC(=O)c1ccc(Cl)cc1)NCc1ccco1 | 1.7% | -10.4% | 14.1µM* | -16.4% | -1.8
Cc1oc(=O)c(NC(=O)c2cccc(Cl)c2)cc1C(=O)c1ccccc1 | ? | -10.8% | 8.91µM* | ? | -2.5
COc1cc(NC(=O)Cn2ccc3ccccc3c2=O)cc(OC)c1OC | -9.7% | -6.7% | · | -8.2% | ·
O=C(O)c1cccc2c(/C=N/Nc3ccccn3)c[nH]c12 | 9.5% | -23.7% | 50.1µM* | · | 0.7
C=CCn1c(C)cc(-c2csc(NC)n2)c1C | 3.8% | 5.1% | 25.1µM* | 4.5% | -25.3
N#Cc1nc(NCCO)nc(Nc2ccccc2)n1 | · | · | · | · | -0.6
COC(=O)c1ccc(-c2nc3cc(N)ccc3o2)cc1 | 13.4% | -17.5% | 8.4% | 5.01µM* | -0.4
COc1ccc(NC(=O)Nc2ccc(Cc3ccncc3)cc2)c(OC)c1 | ? | 25.1µM*[quencher] | -5.2% | ? | 1.1
CN(CC(=O)Nc1n[nH]c(=S)s1)S(=O)(=O)c1cccc2cccnc12 | · | · | 39.8µM* | · | 0.6
CC[C@H]1C(c2ccccc2)=NN(c2ccccc2)[C@@H]1CO | ? | ? | -2.9% | -18.9%[81.4 µM] | -0.1
CCOc1ccc(NC(=O)NC(CC)Cn2nnc3ccccc3c2=O)cc1 (stereo unspecified) | -6.0% | -24.0% | · | ? | ·

From PubChem BioAssay
